About 6,400 (1.6%) of roughly 410,000 compounds were called active. Another 20% or so got no clear call; they are omitted. Many of the other results were omitted from the sample, so actives are more common in it than they were. Unmarked numbers belong to inactive results. Calls follow the shape of the dose curve; as a rule, active = well fitted inhibition curve with a large enough effect; inconclusive = small, poorly fitted or top-dose-only effect; inactive = no such curve, though single readings can be large or run the other way.
molecular target: Glucagon-like peptide 1 receptor (Homo sapiens) (UniProt P43220); assay: qHTS of GLP-1 Receptor Inverse Agonists (Inhibition Mode); details: HEK293 GLP-1R CRE-luciferase, luminescence, 24 h, GLP-1R form is constitutively active; series mostly up to 38.3 µM; activity change, negative = inhibition: at the top concentration; also: nearly all actives have a fitted effect of over 55% in size
Sequence (P43220 whole entry, looked up): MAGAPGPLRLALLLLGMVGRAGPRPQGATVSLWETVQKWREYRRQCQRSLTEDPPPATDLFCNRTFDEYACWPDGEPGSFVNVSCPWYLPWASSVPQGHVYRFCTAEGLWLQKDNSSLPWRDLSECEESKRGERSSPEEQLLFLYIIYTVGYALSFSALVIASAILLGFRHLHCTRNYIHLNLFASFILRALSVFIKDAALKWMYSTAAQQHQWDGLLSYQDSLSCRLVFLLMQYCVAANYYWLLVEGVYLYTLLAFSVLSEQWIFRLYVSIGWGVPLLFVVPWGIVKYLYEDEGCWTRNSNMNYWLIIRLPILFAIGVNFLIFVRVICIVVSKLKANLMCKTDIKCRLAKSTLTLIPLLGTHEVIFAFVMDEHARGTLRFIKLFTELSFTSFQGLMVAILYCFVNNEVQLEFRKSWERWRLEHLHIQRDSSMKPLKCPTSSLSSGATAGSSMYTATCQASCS
Summary of the method: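 GLP-1R inverse agonism mode: basal reporter luminescence in engineered HEK293 cells measured after one day of compound exposure at 37 deg C, with a 12 min room-temperature detection step.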
% is scaled to controls: 0 for no effect and ±100 for the full control effect; potency is read from the fitted curve at half-maximal effect.

SMILES	activity change, negative = inhibition [%]	Potency
COc1cccc(-c2nc3nc(C)cc(C)n3c2NC2CCCCC2)c1	-11	–
CN(Cc1ccc(C(F)(F)F)cc1)C(=O)[C@H]1O[C@@H](n2cnc3c(N)ncnc32)[C@H](O)[C@@H]1O	28.2	–
Cc1cccc(C(=O)NC(=S)N(C)C2CCCCC2)c1	-23.1	–
COc1ccc(Cl)cc1NC(=O)CN(C)C(=O)c1cc2ccccc2cc1OC	–	10 µM (active)
CCCCNC(=O)C[C@@H]1C[C@@]2(C(=O)OC)CC(C)(C)CC=C2N(Cc2ccco2)C1=O	-13.8	–
CC1(C(=O)Nc2ccc3c(c2)OCCO3)CN(S(C)(=O)=O)CC(=O)N1Cc1cccc(F)c1 (centres undefined)	6.12	–
O=C(CN1CCCCCC1)Nc1ccc(Cl)cc1F	-19.6	–
Cc1nc(Nc2ccccc2F)c2nnn(Cc3ccccc3Cl)c2n1	28.2	–
CCOC(=O)CSc1nccc(N(C)C)c1C#N	4.71	–
C[C@@H]1CN([C@H](C)CO)C(=O)CCCn2cc(nn2)CO[C@H]1CN(C)S(=O)(=O)c1ccc(Oc2ccccc2)nc1	3.37	–
CCN1CCN(c2ncc3c(n2)CC(c2ccccc2O)CC3=O)CC1 (centres undefined)	–	10 µM (active)
Cc1ccc(S(=O)(=O)CCC(=O)OCC(=O)N(C)Cc2ccccc2)cc1	13.7	–
COc1ccc(-c2nc3ccc(Br)cn3c2Cc2ccc(C)cc2)cc1OC	2.33	–
O=C(C1CCCN(S(=O)(=O)c2ccc([N+](=O)[O-])cc2)C1)N1CCCCC1 (centres undefined)	5.83	–
CC(C)c1ccc(CC(=O)N2CCC2(C)C(=O)NS(=O)(=O)c2ccc(C(C)(C)C)cc2)cc1 (centres undefined)	-23.7	–
O=C(NCCC1CCCCN1S(=O)(=O)c1ccc(F)cc1)C(=O)NC1CC1 (centres undefined)	-11.8	–
COc1ccc(-c2cc(NC=O)c3ncc(-c4ccccc4)n3c2)cc1OC	-18.1	–
O=C(O)C1CCCN1c1nc(Cl)ccc1[N+](=O)[O-] (centres undefined)	-3.65	–
COc1ccc(S(=O)(=O)NC(C)C)cc1C(=O)NC1CCCCC1	5.65	–
O=c1c2cc(Br)ccc2nc(-c2cccc(Cl)c2)n1O	-27.4	–
CC(=O)Nc1ccc(C=CC(=O)c2ccc([N+](=O)[O-])cc2)cc1	-3.33	–
CCC[C@@H]1C[C@@]1(CCC)[C@@H](NC(=O)c1ccccc1)c1ccc(C(=O)OC)cc1	–	5.01 µM (active)

SMILES	activity change, negative = inhibition [%]	Potency
CC1CCCCN1S(=O)(=O)c1ccc(S(=O)(=O)N(CC(=O)Nc2ccccc2)Cc2cccs2)cc1 (centres undefined)	–	11.2 µM (active)
COn1c(-c2ccc(Cl)cc2Cl)nc2ncccc21	3.04	–
NS(=O)(=O)c1ccc(CCNc2nc(C(F)(F)F)nc3ccccc23)cc1	-12.4	–
COc1ccc(-c2c(C#N)cnc(C)c2C)c(O)c1OC	-2.78	–
O=C(COc1ccc(Cl)cc1)N(Cc1ccco1)Cc1ccco1	–	10 µM (active)
Cc1cc(Cl)ccc1NNC(=O)c1snnc1C	–	2 µM (active)
Cc1cc(C)c(NC(=O)C[N+](C)(C)CC(O)COc2cccc3ccccc23)c(C)c1 (centres undefined)	-10.9	–
Cn1nc(N)c2ncc(C(Cl)(Cl)Cl)nc21	26.9	–
O=C(C=CC(=O)Nc1ccc(F)cc1F)Nc1ccc(F)cc1F	16.9	–
COc1ccc2sc(-c3ccccc3OC)c(-c3ccc(OCCN4CCCC4)cc3)c2c1	-26.6	–
Cc1c(Cl)cccc1NC(=S)NCc1ccc2c(c1)OCO2	-32.5	–
CN1OC[C@@H]2CN(C(=O)c3cccc4ccccc34)[C@H](c3ccc(N4CCCCC4)cc3)C[C@@H]21	3.98	–
C[C@H](CO)N1C[C@H](C)[C@@H](CN(C)S(=O)(=O)c2ccc(Oc3ccccc3)cc2)OCc2cn(nn2)CCCC1=O	30.7	–
Fc1ccc(-c2ccc(CNCc3ccccn3)o2)cc1Cl	-18.3	–
Cc1ccccc1CN1C(=O)CSCC1(C)C(=O)Nc1c(C)cccc1C (centres undefined)	8.92	–
Cc1cc(=O)c2ccc(NC(=O)c3ccccc3)cc2[nH]1	21.1	–
CN(c1ccccc1)S(=O)(=O)c1cccc(NC(=O)Cc2c(F)cccc2Cl)c1	–	7.94 µM (active)
CC(=O)c1cccc(-c2cnc3c(NC=O)cc(-c4ccc(N5CCN(C)CC5)cc4)cn23)c1	0.896	–
CCCCC(O)C1=C[N+](=O)CC=C1 (centres undefined)	17.7	–
CCOC(=O)C1(S(=O)(=O)c2ccc(Cl)cc2)CCN(Cc2ccccc2)CC1	-22.8	–
CCOC(=O)C1(C)CCCN(C(=O)c2cccc(Cl)c2)C1 (centres undefined)	-4.19	–
CS(=O)(=O)c1cccc(-c2ccc3nncn3c2)c1	18.5	–

SMILES	activity change, negative = inhibition [%]	Potency
COc1ccc(C(=O)NCCCN2CCOCC2)cc1Br	3.74	–
Cc1ccc(-c2ccc(C3=CC(=O)CC(C)(C)C3=O)cc2)cc1	4.58	–
Oc1ccc2nc(Cc3ccccc3)[nH]c2c1	7.71	–
COc1cc(OC)c(C(=O)OCC(=O)N2CC(=O)Nc3ccccc32)cc1OC	19.5	–
O=C(Nc1ccc(F)cc1)C(CCc1ccccc1)N1CCN(CC(=O)N2CCCC2)CC1 (centres undefined)	15.1	–
COC(=O)c1ccc(CN2C(=O)NC(c3ccccc3)(c3ccccc3)C2=O)o1	-15.6	–
O=C(NCc1ccccc1Cl)c1csc([C@@H]2O[C@H](CO)[C@@H](O)[C@H]2O)n1	-16.2	–
COc1ccccc1OCC(O)CN1CCOCC1 (centres undefined)	4.18	–
COc1cc(C=O)c(Br)cc1OCC(=O)NCc1ccccc1	-19.7	–
Cc1c(NC(=O)CSc2cccc3cccnc23)c(=O)n(-c2ccccc2)n1C	–	5.62 µM (active)
O=C1NC[C@H](CCCCN2C[C@H](Cc3ccc(O)cc3)N(CC3CCCCC3)C(=O)C2=O)N(CCc2ccccc2)C1=O	17.3	–
CC1(C(=O)Nc2cccc(Oc3ccccc3)c2)CCN1Cc1ccccc1Cl (centres undefined)	–	10 µM (active)
O=C1NC[C@H](CCCCN2C[C@H](Cc3ccc(O)cc3)N(CCc3ccccc3)C(=O)C2=O)N(CCc2ccccc2)C1=O	22	–
CC1=NN(c2cccc(Cl)c2)C(=O)C12CC(C)=C(C)CS2 (centres undefined)	–	10 µM (active)
COc1ccccc1NC(=O)c1cc(C2CC2)nc2c1c(C)nn2-c1ccc(C)cc1	-11.6	–
CCN1C(=O)[C@H]2[C@@H](c3ccc(C(F)(F)F)cc3)N[C@]3(CCCN(Cc4ccc(Br)cc4)C3=O)[C@H]2C1=O	–	12.6 µM (active)
O=C(c1cc2sccc2n1Cc1ccc(F)cc1)N1CCc2ccccc21	–	5.01 µM (active)
CC1CCCCN1C(=S)NCc1ccccc1 (centres undefined)	0	–
COc1ccc(N2c3ccccc3CN(Cc3ccccc3)[C@@H](C)[C@H]2Cc2ccc(-c3ccccc3)cc2)cc1	8.83	–
c1ccc2c(CCN3CCNC[C@H]3Cc3cccc4ccccc34)cccc2c1	-11.6	–
